In PubChem BioAssay (NCI) one finds growth data, which are given here for eight compounds.

Structures are written as SMILES. The panel holds about 83,000 compounds, 20% with a hit somewhere; the sample as a whole holds those more often.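 Each cell line was grown in a 96-well plate and treated with one concentration of compound for 48 hours. Values below 10 were considered active.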 Unmarked numbers belong to inactive results. Calls of active or inactive are those of the source.

Assay in all cases: NCI-60 one-dose screen, 48 h (100 = growth as untreated, 0 = no growth, -100 = all killed)
Settings in all cases: 10 µM unless noted

Test [1] concerns NCI-H23 lung.
Test [2] concerns NCI-H226 lung.
Test [3] relates to NCI-H322M lung.
The subject of test [4] is HOP-62 NSCLC.
Test [5] deals with NCI-H460 lung.
Test [6] relates to HOP-92 NSCLC.
For test [7], the system named is NCI-H522 lung.
For test [8], the system named is A549/ATCC NSCLC.
The test system of test [9] is 786-0 renal.
Test [10] concerns COLO 205 colon.
In test [11] the test system is DU-145 prostate.
The subject of test [12] is K-562 leukemia.
The subject of test [13] is MALME-3M melanoma.
Test [14] deals with MDA-MB-231 breast.
Test [15] has as its system RXF 393 renal.
In test [16] the test system is SF-268 CNS.
For test [17], the system named is SF-295 CNS.
Test [18] deals with SF-539 CNS.
The subject of test [19] is UACC-257 melanoma.
Test [20] relates to M14 melanoma.

On to `Cc1ccc(Nc2cc(=S)nc(N)[nH]2)cc1C`, for which the growth in [1] was 90.8%; in test [2], 97.1%; in test [3], 98.1%; in [4], 89.3%; in test [5] it was 103%; in test [6] it was 75.7%. Besides, the growth is 91.1% in test [7]; 99.9% in test [8]; 98.9% in test [9]; 112% in test [10]; 102% in test [11]; 92.9% in test [12]. Moreover, the growth in [13] is 100%; in test [14], 80.6%; in test [15], 107%; in [16] it was 100%; in [17], 98.6%; in [18], 96.4%. For the same compound, the growth is 103% in test [19] and 93.7% in [20].

In the case of `C=C1C(=O)O[C@H]2[C@H]1CC/C(COC(=O)CCCCCC(=O)OC/C1=C/CC[C@@]3(C)O[C@H]3[C@H]3OC(=O)C(=C)[C@@H]3CC1)=C\CC[C@@]1(C)O[C@@H]21`, the growth in test [1] was 9.16% (active); in [2] it was 52%; in [3], 86.3%; in [4] it was 85.6%; in test [5] it was 76.4%; in test [6], -1.51% (active). For the same compound, the growth in test [7] is -72.5% (active); in test [8], 80.6%; in test [9] it was 7.09% (active); in test [10], -38.4% (active); in test [11], 22.4%; in test [12], 6.4% (active). Besides, the growth in test [13] was -11.1% (active); in test [14], -28.2% (active); in test [15], -77.3% (active); in test [16] it was 43.6%; in test [17], 84.7%; in test [18], 3.99% (active). The growth in test [19] was 48.2%; in test [20] it was -0.138% (active).

As for `CCCCCCCCOC(=O)c1ccc(O)c(OC)c1`, the growth in [1] was 92.5%; in [2], 88.5%; in test [3], 86.9%; in [4], 99.3%; in test [5], 104%; in test [6], 84.9%. The growth in test [7] is 73%; in [8], 89.6%; in test [9], 106%; in test [10] it was 114%; in test [11] it was 104%; in test [12], 116%. Also, the growth is 99.7% in test [13]; 85% in test [14]; 100% in test [15]; 83.8% in [16]; 98.7% in test [17]; 92.6% in test [18]. For the same compound, the growth in test [19] was 86.6%; in test [20], 106%.

For the compound `COc1cc2nc(-c3ccc(C(F)(F)F)cc3)cc(OCCN3CCC(O)CC3)c2cc1OC`, the growth in [1] was 88.9%; in [2] it was 56.3%; in test [3], 68.8%; in [4], 67.8%; in [5], 44.5%; in test [6], 71.2%. Also, the growth was 79.6% in [7]; 79.2% in test [8]; 78.7% in test [9]; 35.7% in [10]; 58.8% in test [11]; 61.3% in test [12]. For the same compound, the growth in [13] was 83.6%; in [14], 49.1%; in test [15] it was 61.2%; in test [16] it was 70%; in test [17], 80.4%; in test [18], 76.8%. The figures for the growth in test [19] and in test [20] were 92.3% and 25.2%, respectively.

Take `COc1cc2nc(-c3ccc(C(F)(F)F)cc3)cc(OCCCN3CCC(O)CC3)c2cc1OC`: the growth was 57.9% in test [1]; -9.29% (active) in test [2]; 61.1% in [3]; 45.3% in [4]; 16.5% in [5]; 19.9% in [6]. Besides, the growth in test [7] was 10.5%; in test [8] it was 27.7%; in test [9] it was 42.7%; in [10] it was 26.5%; in test [11], 28.3%; in [12], 6.21% (active). The growth in test [13] was 43.9%; in [14], 11.2%; in test [15] it was 42.1%; in [16], 49.9%; in [17], -43.5% (active); in test [18] it was 45.5%. Also, the growth was -8.17% (active) in test [19] and -55.9% (active) in [20].

`O=C(Nc1ccc2cc3ccc(NC(=O)NC4CCCCC4)cc3nc2c1)NC1CCCCC1`: the growth was 87.5% in test [1]; 97.7% in test [2]; 104% in test [3]; 89.2% in test [4]; 103% in test [5]; 99.8% in test [6]. The growth was 103% in test [7]; 101% in test [8]; 60.1% in test [9]; 100% in [10]; 97.3% in test [11]; 16.8% in test [12]. The growth was 106% in [13]; 101% in [14]; 15.7% in [15]; 68.1% in [16]; 45.6% in test [17]; 50.1% in test [18]. Also, the growth is 99.8% in test [19] and 90.5% in test [20].

Regarding `Cc1ccc(S(=O)(=O)Nc2ccc(Cl)cc2)cc1`, the growth was 91.6% in test [1]; 96.6% in [2]; 94% in test [3]; 98.4% in test [4]; 105% in test [5]; 86.9% in [6]. Moreover, the growth is 104% in [7]; 94% in test [8]; 100% in test [9]; 111% in test [10]; 118% in test [11]; 97.6% in test [12]. Besides, the growth was 100% in test [13]; 86.6% in test [14]; 103% in test [15]; 107% in [16]; 91.2% in [17]; 104% in [18]. Besides, the growth was 105% in test [19] and 103% in test [20].

On to `COc1cccc(C(Cc2ccccc2)Nc2ccccc2)c1OC` (stereo not given), for which the growth was 92.1% in test [1]; 91.3% in test [2]; 101% in test [3]; 92.6% in [4]; 101% in test [5]; 77.5% in [6]. The growth was 65.6% in [7]; 81.4% in test [8]; 95.5% in [9]; 105% in test [10]; 109% in test [11]; 90.4% in test [12]. The growth is 98.9% in test [13]; 97.4% in test [14]; 109% in test [15]; 101% in test [16]; 99.6% in test [17]; 104% in [18]. Besides, the results for the growth in test [19] and in test [20] were 91% and 97.2%, respectively.
